Source: the supplement of paper PMC10849652
The full data set covers some 7,900 targets. This sample favours those with a hit. About 0.6% of all pairs of compound and target were hits.

Target: AAK1 (UniProt A0A096LP25)
Experiment: log2 fold change, soluble protein after heating vs DMSO (PISA); higher = thermal stabilisation; K562 cells, 10 uM, 30 min; active = over 0.2 and 3.5 SD of the protein, either way, in both replicates (recomputed)
Procedure, shortened: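 For each measurement, 10 μM compound was applied for 30 min to K562 cells at 2×10^6 cells/mL. Aliquots were heated for 3 min across 48°C-58°C, pooled, and extracted in PBS with 0.5% NP-40 at 4°C; the supernatant after 21,000xg for 90 min was soluble protein. This was quantified by TMTpro 16plex LC-MS/MS with channel sums equalised, and thermal stability was reported relative to control samples from duplicates, on a log2 fold-change scale.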

log2 fold change, inactive:
COc1cc(C(=O)O)ccc1NC(=O)[C@@H]1N[C@@H](CC(C)(C)C)[C@](C#N)(c2ccc(Cl)cc2F)[C@H]1c1cccc(Cl)c1F [idasanutlin] -0.077, CN(C)CC(=O)Nc1ccc2[nH]c(=O)c3ccccc3c2c1 0.037, Cc1ccc2c(=O)c3ccccc3n(CCCN)c2c1C -0.044, COc1cccc2cc(-c3nc([C@H]4CC[C@H](C(=O)O)CC4)n4ncnc(N)c34)[nH]c12 0.129, c1cc(OCCN2CCCCC2)cc(-c2n[nH]c3ccc(-c4nnc[nH]4)cc23)c1 0.142, CCN(CCCOc1ccc2c(Nc3cc(CC(=O)Nc4cccc(F)c4)[nH]n3)ncnc2c1)CCOP(=O)(O)O [barasertib] -0.004, Nc1ccccc1NC(=O)c1ccc(CNC(=O)OCc2cccnc2)cc1 [entinostat] -0.061, O=C1NC(=O)/C(=C\c2ccc3nccnc3c2)S1 0.107, CC(C)N(C[C@H]1O[C@@H](n2cnc3c(N)ncnc32)[C@H](O)[C@@H]1O)[C@H]1C[C@@H](CCc2nc3cc(C(C)(C)C)ccc3[nH]2)C1 [pinometostat] -0.033, COc1ccc(Cn2ccc3ccc(C(=O)NO)cc32)cc1 -0.089, NC1(c2ccc(-c3nc4ccn5c(=O)[nH]nc5c4cc3-c3ccccc3)cc2)CCC1 0.048, Cc1nc(Nc2n[nH]c3c2CN(C(=O)N[C@H](CN(C)C)c2ccccc2)C3(C)C)c2sccc2n1 0.104, Cc1cccc(CC(=O)N2CCc3c2ccc(-c2cn(C)c4ncnc(N)c24)c3F)n1 -0.017, C=CC(=O)N1CCC[C@@H](n2nc(-c3ccc(Oc4ccccc4)cc3)c3c(N)ncnc32)C1 [ibrutinib] 0.074, Cc1cc(SCc2sc(-c3ccc(C(F)(F)F)cc3)nc2C)ccc1OCC(=O)O -0.048, Cc1ccc(NC(=O)c2cccc(C(C)(C)C#N)c2)cc1Nc1ccc2ncn(C)c(=O)c2c1 -0.131, O=C(O)c1ccc2c(c1)nc(Nc1cccc(Cl)c1)c1ccncc12 [silmitasertib] -0.072, NCC(=O)Nc1ccc(-n2nc(C(F)(F)F)cc2-c2ccc3c(ccc4ccccc43)c2)cc1 -0.085, CNc1nc(-c2ccc3c(N)n[nH]c3c2)cc(N2C[C@@H](C(=O)NC3CCCCC3)CC[C@H]2C)n1 0.244
